Source: PubChem BioAssay (National Center for Advancing Translational Sciences (NCATS))
An excerpt weighted towards active compounds, which were near 13% of everything screened.
HCV inhibitor – HCV inhibition; Huh7.5.1 HCVcc-Cre infection, luciferase reporter, 44 h; Potency, µM (titrated, usually from 41.8 µM), hits mostly inhibitors; 340,000 compounds, 3.4% hits; AID 651820; active means well fitted inhibition curve with a large enough effect; inconclusive means small, poorly fitted or top-dose-only effect, or another doubt; inactive means no such curve, though single readings can be large or run the other way
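Cells seeded at 1,000/well and cultured 4 h, then compounds added followed by HCVcc-Cre virus (~0.5 moi). After 44 h further culture, luciferase substrate was added, plates held 15 min at room temperature, and luminescence read for 15 sec.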
Shiga inhibitor – inhibitors of Shiga toxin in Vero cells; Vero cells, Shiga toxin protein synthesis inhibition reporter; inhibition, % at 38.7 µM; 290,000 compounds, 9.2% hits; in the data active means inhibition mostly above about 28%, no sharp cut-off; inactive means mostly below about 43%
MARV entry inh – inhibitors of Marburg virus binding or cell entry; AID 540276; Marburg virus pseudotyped entry inhibition, cell reporter; Potency, µM (top dose mostly 37.8 µM), most hits filed as inhibitors; 300,000 compounds, 1.8% hits; calls by dose curve; tested in HEK293 cells
CHX counter – counter-screen for Shiga toxin inhibitors: cycloheximide protein synthesis inhibition; cell reporter, cycloheximide protein synthesis inhibition counterscreen; max response, %; 300,000 compounds, 12% hits; in the data active means max response mostly above about 13%, no sharp cut-off; inactive means mostly below about 14%; further: read at 38.3 µM for the half of the compounds with a filed dose
FMDV inh – blocks foot and mouth disease virus | Potency, µM (doses to about 57.9 µM), hits mostly inhibitors | 410,000 compounds, 1.2% hits | AID 1159524 | FMDV antiviral cell-based qHTS; calls by dose curve; tested in HEK293T cells; further: read-out not given here; nearly all actives have a fitted effect of over 45% in size
LASV entry inh – inhibitors of Lassa virus binding or cell entry; Lassa virus pseudotype entry inhibition, cell reporter; Potency, µM (top dose mostly 37.9 µM), hits mostly inhibitors; 300,000 compounds, 1.2% hits; AID 540256; calls by dose curve; tested in HEK293 cells; further: nearly all actives have a fitted effect of over 50% in size
Hits are given with their value; ! = not confirmed by another sample; [ ] = another dose, or the depositor's remark.

What do the screens show for `Cc1ccc(OCc2cc(C(=O)Nc3ccccc3)oc2C)cc1`?
HCV inhibitor: inactive; Shiga inhibitor: 85; MARV entry inh: inactive; CHX counter: 51; FMDV inh: inactive; LASV entry inh: inactive

How did O=C(Nc1ccccc1)Nc1cccc(-c2cn3cccnc3n2)c1 do in these assays?
HCV inhibitor: inconclusive; Shiga inhibitor: inactive; MARV entry inh: inactive; CHX counter: inactive; FMDV inh: inactive

What do the screens show for `CCCNC(=S)Nc1ccc(Nc2ccccc2)cc1`?
HCV inhibitor: inconclusive; Shiga inhibitor: inactive; MARV entry inh: inconclusive; CHX counter: inactive; FMDV inh: inactive; LASV entry inh: inconclusive

How did CCOc1ccc(CCNc2ncnc3onc(-c4ccc(Cl)cc4)c23)cc1 do in these assays?
FMDV inh: inconclusive; LASV entry inh: inactive

How did COc1ccc(-c2nc3c4ccccc4ccn3c2CN2CCOCC2)cc1OC do in these assays?
HCV inhibitor: inconclusive; Shiga inhibitor: 74; CHX counter: 32; FMDV inh: inactive

How did Cc1ccc(C)c(C(=O)CN2C(=O)CCC2=O)c1 do in these assays?
HCV inhibitor: inactive; Shiga inhibitor: inactive; MARV entry inh: inactive; CHX counter: inactive; FMDV inh: inactive; LASV entry inh: inactive

What do the screens show for `CC(=O)COc1ccc2c3c(c(=O)oc2c1)CCCC3`?
HCV inhibitor: inactive; Shiga inhibitor: inactive; MARV entry inh: inactive; CHX counter: 17.0; FMDV inh: inactive; LASV entry inh: inconclusive

Results for CC(C)=CC(=O)Nc1nnc(-c2cccnc2)s1 ?
HCV inhibitor: inactive; Shiga inhibitor: inactive; MARV entry inh: inactive; CHX counter: inactive; FMDV inh: inactive; LASV entry inh: inconclusive

Results for CCOC(=O)c1sc(NC(C)=O)cc1C ?
HCV inhibitor: inactive; Shiga inhibitor: inactive; CHX counter: inactive; FMDV inh: inactive

How did Cc1ccc(Oc2ccc(/C=N/O)cn2)cc1 do in these assays?
HCV inhibitor: inactive; Shiga inhibitor: 91; MARV entry inh: inconclusive; CHX counter: 41; FMDV inh: inactive; LASV entry inh: inactive

Results for Cc1ccc(S(=O)(=O)NN2C(=O)c3ccccc3NC2c2ccccn2)cc1 (stereo unspecified) ?
HCV inhibitor: inconclusive; Shiga inhibitor: inactive; MARV entry inh: 7.9µM; CHX counter: inactive; FMDV inh: inactive; LASV entry inh: inconclusive

Results for COC(=O)c1c(NC(=O)CSc2ncnc3ccccc23)sc(C)c1C ?
HCV inhibitor: 18µM; MARV entry inh: inactive; FMDV inh: inactive; LASV entry inh: inconclusive

Results for CCn1nc(C)c(/C=N/NC(=O)CSc2ccccn2)c1C ?
HCV inhibitor: inactive; Shiga inhibitor: 63; MARV entry inh: inconclusive; CHX counter: 32; FMDV inh: inactive; LASV entry inh: inactive

How did Cn1c2ccc(Cl)cc2c2nc3ccccc3nc21 do in these assays?
HCV inhibitor: inactive; Shiga inhibitor: inactive; CHX counter: inactive; FMDV inh: inactive

What do the screens show for `CC(=O)N(C(C)=O)c1ncnc2c1c(-c1ccc(Cl)cc1)nn2C(C)(C)C`?
HCV inhibitor: inconclusive; Shiga inhibitor: inactive; MARV entry inh: inconclusive; CHX counter: inactive; FMDV inh: inconclusive; LASV entry inh: 16µM

What do the screens show for `Cc1nn(C2CCS(=O)(=O)C2)c(C)c1CN(C)C(=O)c1ccc(Cl)cc1` (stereo unspecified)?
HCV inhibitor: inactive; FMDV inh: inactive

How did O=C(Nc1ccccc1)NC1CCCCCCC1 do in these assays?
HCV inhibitor: inactive; MARV entry inh: inconclusive; FMDV inh: inactive; LASV entry inh: inactive

How did CN(C(=O)c1cccc(NC(=O)C2CCN(C(=O)OC(C)(C)C)CC2)c1)C1CCCCC1 do in these assays?
HCV inhibitor: 10µM; FMDV inh: inconclusive

What do the screens show for `CN(CC(=O)Nc1ccccc1Cl)C(=O)COC(=O)c1ccc(Cl)cc1[N+](=O)[O-]`?
Shiga inhibitor: inactive; MARV entry inh: inactive; CHX counter: inactive; FMDV inh: inactive; LASV entry inh: inactive

How did COc1ccc(-c2nc(CCNC(=O)c3ccco3)cs2)cc1OC do in these assays?
HCV inhibitor: inconclusive; Shiga inhibitor: inactive; MARV entry inh: inconclusive; CHX counter: inactive; FMDV inh: inactive; LASV entry inh: inconclusive

How did COc1ccc2[nH]c(=O)c(CNc3ccc(C)cc3C)cc2c1 do in these assays?
HCV inhibitor: inactive; Shiga inhibitor: 70; MARV entry inh: inactive; CHX counter: 30; FMDV inh: inactive; LASV entry inh: inconclusive

What do the screens show for `O=C(NNC(=O)c1ccccc1Br)c1ccccc1Cl`?
HCV inhibitor: inactive; Shiga inhibitor: inactive; MARV entry inh: inactive; CHX counter: 18.7; FMDV inh: inactive; LASV entry inh: inactive

Results for COC(=O)c1nnn(-c2cccc(C)c2)c1N ?
MARV entry inh: inactive; FMDV inh: inactive; LASV entry inh: inactive

What do the screens show for `CCCCc1cc(=O)oc2cc(OCC(=O)N(CC)CC)ccc12`?
HCV inhibitor: inactive; Shiga inhibitor: inactive; MARV entry inh: inconclusive; CHX counter: inactive; FMDV inh: inactive; LASV entry inh: inactive

Results for NC(=O)C1CCN(C(=O)c2ccc3c(c2)N(Cc2cccc(Cl)c2)C(=O)c2ccccc2S3=O)CC1 (stereo unspecified) ?
FMDV inh: inactive; LASV entry inh: inactive

How did Cc1ccccc1C(=O)NC(CC(C)C)C(=O)OCc1cc(=O)n2cc(Br)ccc2n1 (stereo unspecified) do in these assays?
HCV inhibitor: inactive; Shiga inhibitor: 36.1; MARV entry inh: inconclusive; CHX counter: 28.0; FMDV inh: inactive; LASV entry inh: inactive

What do the screens show for `Cc1ccc2nc(SCC(=O)N3N=C(c4cccs4)CC3c3ccc(F)cc3)nc(=O)n2c1` (stereo unspecified)?
FMDV inh: inactive

Results for CN(C)CCCNc1c2ccccc2nc2ccccc12 ?
HCV inhibitor: 7.9µM; Shiga inhibitor: inactive; MARV entry inh: 5.6µM; CHX counter: inactive; FMDV inh: inactive; LASV entry inh: inconclusive

Results for Cn1ccnc1-c1nc2ccccc2[nH]c1=O ?
HCV inhibitor: inactive; Shiga inhibitor: inactive; MARV entry inh: inactive; CHX counter: inactive; LASV entry inh: inactive

How did O=C(CCN1C(=O)C2C3CCC(C3)C2C1=O)OCC(=O)c1ccccc1 (stereo unspecified) do in these assays?
HCV inhibitor: inactive; Shiga inhibitor: inactive; CHX counter: inactive; FMDV inh: inactive

How did CN(C)c1ccc(NC(=O)CN2CCc3ccccc3C2)cc1 do in these assays?
HCV inhibitor: inactive; Shiga inhibitor: 92.3; MARV entry inh: inconclusive; CHX counter: 36.3; FMDV inh: inactive; LASV entry inh: inconclusive

Results for CCOc1ccc(NC(=O)C2CCCN(c3nn4c(=O)cc(C)nc4s3)C2)cc1 (stereo unspecified) ?
HCV inhibitor: inconclusive; Shiga inhibitor: inactive; CHX counter: inactive; FMDV inh: inactive

How did COc1ccc(-c2nc(-c3cccc(C)c3)no2)cc1OC do in these assays?
HCV inhibitor: inactive; Shiga inhibitor: 60; MARV entry inh: inconclusive; CHX counter: 25; FMDV inh: inactive; LASV entry inh: inactive

Results for Cc1ccc(NC(=O)c2ncn[nH]2)cc1 ?
HCV inhibitor: inactive; Shiga inhibitor: inactive; MARV entry inh: inactive; CHX counter: 19; FMDV inh: inactive; LASV entry inh: inactive
